From PubChem BioAssay (Tox21)
Unmarked numbers belong to inactive results. Inconclusive results are not listed. Entries that show only a call come without a potency. The source made the active and inactive calls. Unless noted, calls follow the shape of the full dose curve.

What was measured:
[1] = Nuclear factor erythroid 2-related factor 2/antioxidant responsive element (Nrf2/ARE) small molecule agonists: qHTS cell viability counter screen in human keratinocytes (AID 1919968; active = well fitted curve in the direction sought with a large enough effect in the repeat runs; an effect the other way counts as inactive or inconclusive; also: nearly all actives have a fitted effect of over 55% in size; also: potency is read from the fitted curve at half-maximal effect)
Procedure, shortened: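 KeratinoSens HaCaT cells, 1,500/well, preincubated 5 h, then exposed to compounds in DMSO for 23 h at 37 C/5% CO2. Viability read as CellTiter-Fluor fluorescence after 1 h, in the same wells as the ARE-luciferase read.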

[2] = Nuclear factor erythroid 2-related factor 2/antioxidant responsive element (Nrf2/ARE) small molecule agonists: luciferase reporter gene qHTS assay in human keratinocytes (AID 1919969); also: nearly all actives have a fitted effect of over 35% in size
[3] = target: Gonadotropin-releasing hormone receptor (Homo sapiens) (UniProt P30968); assay: Human gonadotropin-releasing hormone receptor (GnRHR) small molecule agonists, calcium flux assay in GnRHR-HEK293 cells (AID 1920063); also: nearly all actives have a fitted effect of over 35% in size
Procedure, shortened: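 HEK293 cells stably expressing human GnRHR were dye-loaded for 1 h at 37 C. Compound was added in agonist mode and fluorescence (Ex/Em 480/540) recorded kinetically for 3 min. Fifteen concentrations, triplicates.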

[4] = target: KiSS-1 receptor (Homo sapiens) (UniProt Q969F8); assay: Human kisspeptin (KISS1R) small molecule agonists, calcium flux assay in KISS1R-HEK293 cells (AID 1920064; active = well fitted curve in the direction sought with a large enough effect in the repeat runs; an effect the other way counts as inactive or inconclusive)
Procedure, shortened: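 HEK293 cells stably expressing human KISS1R were loaded with calcium dye for 1 h at 37 C, then given compound; fluorescence (Ex/Em 480/540) was read kinetically for 3 min. Fifteen concentrations, triplicate.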

[5] = G protein-coupled receptor (GPCR) small molecule agonists, calcium flux assay: HEK293 wild type cell line counter screen (AID 1920065)
Procedure, shortened: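 Wild-type HEK293 cells plated 18 h, loaded with calcium dye 1 h at 37 C, then compounds added in agonist mode (ATP as positive control). Kinetic fluorescence Ex/Em 480/540 recorded 3 min at 1 sec intervals; 15 concentrations, triplicate.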

[6] = p53 small molecule agonists, cell-based qHTS assay with human liver microsomes (AID 1963577);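 also: p53 response element beta-lactamase reporter cells with liver microsomes plus NADPH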
Procedure, shortened: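 With metabolic activation: human liver microsomes (0.5 mg/mL final) plus NADPH (0.5 mg/mL final) added alongside compounds to p53RE-bla cells; 16 h 37 C exposure; beta-lactamase read by LiveBLAzer fluorescence.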

[7] = p53 small molecule agonists, cell-based qHTS assay with rat liver microsomes (AID 1963578)
Procedure, shortened: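 Metabolic activation by rat liver microsomes and NADPH, each 0.5 mg/mL final, added right after compounds to p53RE-bla reporter cells (4,000/well, plated 5 h earlier). 16 h at 37 C, then LiveBLAzer substrate for 2 h at room temperature in the dark; fluorescence read-out.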

[8] = p53 small molecule agonists, cell-based qHTS assay with human liver microsomes: qHTS cell viability counter screen (AID 1963579); also: nearly all actives have a fitted effect of over 45% in size
Procedure, shortened: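 Metabolic activation used human liver microsomes and NADPH, both 0.5 mg/mL final, over 16 hours at 37 C on p53RE-bla cells (4,000/well). Cytotoxicity measured by CellTiter-Glo luminescence, 30 min at room temperature.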

[9] = p53 small molecule agonists, cell-based qHTS assay with rat liver microsomes: qHTS cell viability counter screen (AID 1963580); also: nearly all actives have a fitted effect of over 45% in size
Procedure, shortened: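 HCT-116 p53RE-bla, 4,000 cells/well, 5 h pre-incubation; cpd + rat liver microsomes 0.5 mg/mL + NADPH 0.5 mg/mL (final); 16 h, 37 C; CellTiter-Glo, 30 min RT; luminescence.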

[10] = p53 small molecule agonists, cell-based qHTS assay: qHTS cell viability counter screen (AID 1963581); also: nearly all actives have a fitted effect of over 45% in size
Procedure, shortened: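 p53RE-bla HCT-116 cells, compounds added 5 h after plating and incubated 16 h at 37 C. Cytotoxicity measured in the same wells as intracellular ATP by CellTiter-Glo luminescence after 30 min at room temperature.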

[11] = p53 small molecule agonists, cell-based qHTS assay (AID 1963582; active = well fitted activation curve with a large enough effect in the signal ratio in the repeat runs, not every such curve was filed as active; the % refers to the signal ratio)
Procedure, shortened: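 p53RE-bla reporter cells, compounds added in DMSO after 5 h plating, incubated 16 h at 37 C. Beta-lactamase read via 2 h room-temperature LiveBLAzer B/G FRET substrate, fluorescence intensity.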

[12] = target: 5-hydroxytryptamine receptor 2A (Homo sapiens) (UniProt P28223); assay: 5-hydroxytryptamine receptor 2A (HTR2A) small molecule antagonists, cell-based qHTS assay (AID 1963586); also: nearly all actives have a fitted effect of over 45% in size; also: potency is read from the fitted curve at half-maximal effect
Procedure, shortened: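 Antagonist-mode intracellular calcium assay: DOI (4 nM) added after 5 min compound pre-incubation at room temperature to dye-loaded HTR2A-CHO cells. Fluorescence followed for 3 min, sampled every second.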

[13] = target: Muscarinic acetylcholine receptor M1 (Homo sapiens) (UniProt P11229); assay: Cholinergic receptor muscarinic 1 (CHRM1) small molecule antagonists, cell-based qHTS assay (AID 1963588); also: nearly all actives have a fitted effect of over 40% in size; also: potency is read from the fitted curve at half-maximal effect
Procedure, shortened: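 CHRM1-CHO calcium-flux assay, antagonist mode. Cells were seeded 18 h, dye-loaded 1 h at 37 C and given compound for 5 min at RT, then acetylcholine was added at 50nM. FDSS fluorescence was read 3 min; 15 concentrations, three runs.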

[14] = target: Muscarinic acetylcholine receptor M1 (Homo sapiens) (UniProt P11229); assay: Cholinergic receptor muscarinic 1 (CHRM1) small molecule agonists, cell-based qHTS assay (AID 1963589); also: nearly all actives have a fitted effect of over 35% in size
Procedure, shortened: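 CHO cells stably expressing human CHRM1 were loaded with calcium dye for 1 h at 37 C, then compound was added in agonist mode. Intracellular calcium fluorescence was followed kinetically at 1 s intervals. Fifteen concentrations were tested in three independent runs.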

[15] = cAMP Responsive Elements (CRE) small molecule agonists, cell-based qHTS assay (AID 1963590)
Procedure, shortened: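 CRE-bla HEK 293T cells, 2,000/well in DMEM with 10% dialyzed FBS and 25 mM HEPES, pre-incubated 18 h at 37 C, then exposed to compound 3 h at 37 C. Beta-lactamase reporter read with LiveBLAzer B/G FRET substrate after 2 h at room temperature.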

[16] = target: Beta-2 adrenergic receptor (Homo sapiens) (UniProt P07550); assay: Adrenergic beta2 receptor (ADRB2) small molecule antagonists, cell-based qHTS assay (AID 1963592); also: series mostly up to about 92 µM; nearly all actives have a fitted effect of over 50% in size
Procedure, shortened: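 Cells (CHO, stable ADRB2 overexpression) incubated 18-20hr at 37C; compounds added from DMSO; agonist mix (1nM isoproterenol, 100uM IBMX, 25uM Ro-20-1724) added; 0.5hr RT; d2-cAMP and anti-cAMP-cryptate added; 1hr RT; 665/615 nm read.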

[17] = target: D(2) dopamine receptor (Homo sapiens) (UniProt P14416); assay: Dopamine D2 receptor (DRD2) small molecule agonists, cell-based qHTS assay (AID 1963594); also: nearly all actives have a fitted effect of over 35% in size
Procedure, shortened: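 cAMP accumulation in DRD2-HEK293 cells measured by HTRF after 1 h detection; compounds added 10 min before NKH477 (200nM […]) forskolin-analogue stimulation, 30 min at room temperature, with Ro20-1724 present at 0.1 mM final.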

[18] = target: D(2) dopamine receptor (Homo sapiens) (UniProt P14416); assay: Dopamine D2 receptor (DRD2) small molecule antagonists, cell-based qHTS assay (AID 1963595; active = well fitted inhibition curve with a large enough effect in the signal ratio in the repeat runs, with a control signal flat; the % refers to the signal ratio)
Procedure, shortened: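 Antagonist mode in DRD2-HEK293 cells: after compound addition with 0.1 mM Ro20-1724, cells received quinpirole (12 nM) and NKH477 (200 nM) for 30 min at room temperature; HTRF cAMP read after 1 h detection.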

[19] = cAMP Responsive Elements (CRE) small molecule antagonists, cell-based qHTS assay (AID 1963591; active = well fitted inhibition curve with a large enough effect in the signal ratio in the repeat runs, not every such curve was filed as active; the % refers to the signal ratio)
Procedure, shortened: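 CRE-bla HEK293T cells plated 18 h, then given compound plus NKH477 at 0.25 uM final for 3 h at 37C. Beta-lactamase reporter read with LiveBLAzer B/G FRET substrate after 2 h at room temperature.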

[20] = target: 5-hydroxytryptamine receptor 2A (Homo sapiens) (UniProt P28223); assay: 5-hydroxytryptamine receptor 2A (HTR2A) small molecule agonists, cell-based qHTS assay (AID 1963587); also: nearly all actives have a fitted effect of over 30% in size
Procedure, shortened: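 Kinetic calcium-flux fluorescence (2 min, 1 sec intervals) after compound addition in agonist mode. HTR2A-CHO cells were cultured 18 h, then dye-loaded 1 h at 37 C.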

Chain of Gonadotropin-releasing hormone receptor (Homo sapiens) (P30968 whole entry, looked up): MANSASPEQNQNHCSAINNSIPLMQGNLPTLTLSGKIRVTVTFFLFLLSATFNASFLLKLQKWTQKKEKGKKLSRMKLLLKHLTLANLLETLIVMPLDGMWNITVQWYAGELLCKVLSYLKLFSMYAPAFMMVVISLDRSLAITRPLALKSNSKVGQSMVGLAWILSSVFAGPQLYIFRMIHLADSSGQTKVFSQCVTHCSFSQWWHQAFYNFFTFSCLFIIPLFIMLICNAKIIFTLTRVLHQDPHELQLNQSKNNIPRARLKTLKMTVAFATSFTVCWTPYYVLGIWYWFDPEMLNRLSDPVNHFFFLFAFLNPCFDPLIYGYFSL
Chain of Beta-2 adrenergic receptor (Homo sapiens) (P07550 whole entry, looked up): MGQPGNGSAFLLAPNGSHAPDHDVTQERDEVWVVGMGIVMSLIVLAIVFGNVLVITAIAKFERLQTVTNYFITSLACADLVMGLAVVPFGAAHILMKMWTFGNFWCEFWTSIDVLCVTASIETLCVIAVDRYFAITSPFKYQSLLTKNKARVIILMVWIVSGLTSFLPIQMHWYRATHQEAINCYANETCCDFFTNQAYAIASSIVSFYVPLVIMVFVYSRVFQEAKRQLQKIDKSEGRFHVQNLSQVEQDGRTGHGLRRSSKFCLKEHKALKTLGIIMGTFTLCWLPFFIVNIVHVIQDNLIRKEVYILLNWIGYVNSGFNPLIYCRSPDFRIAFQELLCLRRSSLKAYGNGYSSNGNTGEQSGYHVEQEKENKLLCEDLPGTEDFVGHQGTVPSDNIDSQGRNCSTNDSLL
Chain of KiSS-1 receptor (Homo sapiens) (Q969F8 whole entry, looked up): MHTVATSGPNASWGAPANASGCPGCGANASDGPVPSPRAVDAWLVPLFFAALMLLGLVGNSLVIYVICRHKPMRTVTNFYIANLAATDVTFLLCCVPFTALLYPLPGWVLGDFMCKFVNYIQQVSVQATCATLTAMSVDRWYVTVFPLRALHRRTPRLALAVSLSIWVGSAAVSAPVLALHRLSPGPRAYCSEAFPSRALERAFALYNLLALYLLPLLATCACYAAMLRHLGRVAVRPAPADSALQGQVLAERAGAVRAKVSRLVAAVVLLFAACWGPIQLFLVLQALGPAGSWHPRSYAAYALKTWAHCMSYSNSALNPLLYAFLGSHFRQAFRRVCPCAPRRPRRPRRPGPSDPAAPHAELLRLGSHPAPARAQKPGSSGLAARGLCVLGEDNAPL
Chain of 5-hydroxytryptamine receptor 2A (Homo sapiens) (P28223 whole entry, looked up): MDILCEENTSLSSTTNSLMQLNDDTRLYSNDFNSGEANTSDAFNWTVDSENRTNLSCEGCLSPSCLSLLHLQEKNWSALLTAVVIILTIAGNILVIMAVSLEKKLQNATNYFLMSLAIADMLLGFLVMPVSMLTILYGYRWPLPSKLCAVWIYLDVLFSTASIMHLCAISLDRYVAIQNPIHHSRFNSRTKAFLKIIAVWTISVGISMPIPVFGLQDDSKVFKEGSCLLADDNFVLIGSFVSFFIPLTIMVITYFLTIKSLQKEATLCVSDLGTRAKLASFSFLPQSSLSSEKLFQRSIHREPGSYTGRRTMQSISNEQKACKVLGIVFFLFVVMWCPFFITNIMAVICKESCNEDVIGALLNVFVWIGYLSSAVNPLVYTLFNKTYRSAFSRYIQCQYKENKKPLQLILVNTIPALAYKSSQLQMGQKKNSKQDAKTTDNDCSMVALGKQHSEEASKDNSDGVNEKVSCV
Chain of D(2) dopamine receptor (Homo sapiens) (P14416 whole entry, looked up): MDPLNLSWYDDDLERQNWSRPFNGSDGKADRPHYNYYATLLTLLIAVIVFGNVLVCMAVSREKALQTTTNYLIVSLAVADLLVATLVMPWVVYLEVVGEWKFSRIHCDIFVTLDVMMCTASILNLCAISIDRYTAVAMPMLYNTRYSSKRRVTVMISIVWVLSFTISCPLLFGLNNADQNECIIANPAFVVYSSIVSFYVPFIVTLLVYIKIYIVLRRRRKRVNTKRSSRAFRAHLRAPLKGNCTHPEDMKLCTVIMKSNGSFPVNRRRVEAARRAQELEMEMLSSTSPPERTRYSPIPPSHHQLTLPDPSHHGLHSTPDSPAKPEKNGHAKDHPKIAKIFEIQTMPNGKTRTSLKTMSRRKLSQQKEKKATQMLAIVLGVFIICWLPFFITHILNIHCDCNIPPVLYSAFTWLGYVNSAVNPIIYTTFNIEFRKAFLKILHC
Chain of Muscarinic acetylcholine receptor M1 (Homo sapiens) (P11229 whole entry, looked up): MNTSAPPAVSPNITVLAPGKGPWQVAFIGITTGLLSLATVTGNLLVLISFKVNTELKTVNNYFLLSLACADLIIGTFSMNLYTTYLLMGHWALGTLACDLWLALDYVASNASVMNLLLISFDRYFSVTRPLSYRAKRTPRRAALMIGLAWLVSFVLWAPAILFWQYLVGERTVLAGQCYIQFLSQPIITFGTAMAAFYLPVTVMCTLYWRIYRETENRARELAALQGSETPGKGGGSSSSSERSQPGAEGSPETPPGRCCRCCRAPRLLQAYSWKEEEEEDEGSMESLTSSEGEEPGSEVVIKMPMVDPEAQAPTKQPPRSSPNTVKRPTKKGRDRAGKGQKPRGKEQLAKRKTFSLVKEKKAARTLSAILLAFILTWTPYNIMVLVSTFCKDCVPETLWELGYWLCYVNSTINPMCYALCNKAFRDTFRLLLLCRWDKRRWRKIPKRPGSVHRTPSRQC

Compound	Potency [1]	Potency [2]	Potency [3]	outcome [4]	outcome [5]	Potency [6]	Potency [7]	Potency [8]	Potency [9]	Potency [10]	Potency [11]	Potency [12]	Potency [13]	Potency [14]	Potency [15]	Potency [16]	Potency [17]	Potency [18]	Potency [19]	Potency [20]
CC(C)(C)c1cc(CCC(=O)OCCSCCOC(=O)CCc2cc(C(C)(C)C)c(O)c(C(C)(C)C)c2)cc(C(C)(C)C)c1O	inactive	inactive	inactive	inactive	inactive	inactive	inactive	inactive	inactive	inactive	inactive	inactive	inactive	inactive	inactive	inactive	inactive	inactive		
CCN(CC)CCOC(=O)C(c1ccccc1)c1ccccc1	inactive	inactive	inactive	inactive	inactive	inactive	inactive	inactive	inactive	inactive	inactive	7.29 µM (active)	0.0103 µM (active)	inactive	inactive	inactive	inactive		inactive	
COc1cc(-c2ccc(N=C=O)c(OC)c2)ccc1N=C=O	inactive	inactive	inactive	inactive	inactive	inactive	inactive	inactive	inactive	inactive	inactive	inactive	inactive	inactive	inactive	inactive	inactive	inactive	inactive	
CC(C)CCCC(C)NCCC(C)C (stereo not given)	inactive	inactive	inactive	inactive	inactive	inactive	inactive	inactive	inactive	inactive	inactive	inactive	inactive	inactive	inactive	inactive	inactive	inactive		
CO[Si](CCCNc1ccccc1)(OC)OC	inactive	inactive	inactive	inactive	inactive	inactive	inactive	inactive	inactive	inactive	inactive	inactive	inactive	inactive		inactive	inactive	inactive	inactive	
O=C(Nc1ccc2c(O)c(N=Nc3ccc(N=Nc4ccc(S(=O)(=O)O)cc4)cc3)c(S(=O)(=O)O)cc2c1)c1ccccc1	30.6 µM (active)	inactive	inactive	inactive	inactive	inactive	inactive	inactive	inactive	inactive	inactive	inactive	inactive	inactive	inactive	inactive	inactive	inactive		
OC[C@@H](O)[C@@H](O)CO	inactive	inactive	inactive	inactive	inactive	inactive	inactive	inactive	inactive	inactive	inactive		inactive	inactive	inactive	inactive	inactive	inactive	inactive	inactive
CCOC(=O)[C@H](O)[C@@H](O)C(=O)OCC	inactive	inactive	inactive	inactive	inactive	inactive	inactive	inactive	inactive	inactive	inactive		inactive	inactive	inactive	inactive	inactive	inactive	inactive	inactive
C(=C/c1ccccc1)/c1ccccc1	inactive	inactive	inactive	inactive	inactive	inactive	inactive	inactive	inactive	inactive	inactive		inactive	inactive	inactive	inactive	inactive	inactive	inactive	inactive
CC[N+]1(CC)CCC(=C(c2ccccc2)c2ccccc2)C1C (stereo not given)	inactive	inactive	inactive	inactive	inactive	inactive	inactive	inactive	inactive	inactive	inactive		0.0259 µM (active)	inactive	inactive	inactive	inactive		inactive	inactive
CCCCOc1ccc(C(=O)CCN2CCCCC2)cc1	inactive	inactive	inactive	inactive	inactive	inactive	inactive	inactive	inactive	inactive	inactive		10.3 µM (active)	inactive	inactive			inactive	inactive	inactive
CC(=O)CC(C)C	inactive	inactive	inactive	inactive	inactive	inactive	inactive	inactive	inactive	inactive	inactive		inactive	inactive	inactive	inactive		inactive	inactive	inactive
O[C@@H]1CO[C@H]2[C@@H]1OC[C@@H]2O	inactive	inactive	inactive	inactive	inactive	inactive	inactive	inactive	inactive	inactive	inactive		inactive	inactive	inactive	inactive	inactive		inactive	inactive
O=C(CO)[C@@H](O)[C@H](O)[C@H](O)CO	inactive	inactive	inactive	inactive	inactive	inactive	inactive	inactive	inactive	inactive	inactive		inactive	inactive	inactive	inactive		inactive	inactive	inactive
